# Compound activity as filed in PubChem BioAssay.
# Shiga inhibitor – inhibitors of Shiga toxin in Vero cells; inhibition, % at 38.7 µM; Vero cells, Shiga toxin protein synthesis inhibition reporter; AID 2315; hit rate 9.2% among 290,000; in the data active = inhibition mostly above about 28%, no sharp cut-off; inactive = mostly below about 43%; note: 0% is about no effect
# Sm TGR block – S. mansoni TGR enzyme inhibition | Potency, µM (titrated, usually from 114 µM), for inactives: top-dose activity change, negative = inhibition, usual class: inhibitors | AID 485364 | purified TGR, DTNB reduction, TNB absorbance 405 nm | hit rate 3% among 360,000 | Q962Y6; active = well fitted inhibition curve with a large enough effect; inconclusive = small, poorly fitted or top-dose-only effect; inactive = no such curve, though single readings can be large or run the other way; note: potency is the fitted concentration of half-maximal effect; % is set by controls: 0 for no effect and ±100 for the full control effect; nearly all actives have a fitted effect of over 60% in size
#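 Kinetic colorimetric format: TGR-catalysed, NADPH-driven DTNB reduction monitored via TNB absorbance. Enzyme dispensed at 20 nM; compound exposure 15 min at room temperature before reaction start.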
# FMDV antiviral – antivirals against foot and mouth disease virus; FMDV antiviral cell-based qHTS; Potency, µM (doses to about 57.9 µM), for the others: top-dose activity change, negative = inhibition, usual class: inhibitors; hit rate 1.2% among 410,000; AID 1159524; calls by dose curve; tested in HEK293T cells; note: read-out not given here; potency is the fitted concentration of half-maximal effect; % is set by controls: 0 for no effect and ±100 for the full control effect; nearly all actives have a fitted effect of over 45% in size
# Cycloheximide cs – counter-screen hit for Shiga toxin inhibitors, cycloheximide; max response, %; cell reporter, cycloheximide protein synthesis inhibition counterscreen; hit rate 12% among 300,000; in the data active = max response mostly above about 13%, no sharp cut-off; inactive = mostly below about 14%; note: read at 38.3 µM for the half of the compounds with a filed dose; 0% is about no effect
# Active calls of the source: *; ? = inconclusive; nt = no result shown. Hits are enriched below; roughly 12% of the tested compounds scored in any of these assays.
SMILES,Shiga inhibitor,Sm TGR block,FMDV antiviral,Cycloheximide cs
O=C(Oc1ccc2ccc(OC(=O)N3CCOCC3)cc2c1)N1CCOCC1,23,4%,3%,11*
Cc1ccccc1C(=O)Nc1ccc2c(c1)CCCN2C(=O)c1cccs1,11,2%,-30%,10
Cc1ccc2c(c1)-c1nc(-c3ccccc3)cc(-c3ccccc3)c1CO2,nt,5%,-12%,nt
CCC(OC(=O)c1ccco1)C(=O)NCc1ccco1 (stereo not given),7,0%,0%,-1
CC(=O)OC(C)(C)/C=C/C(=O)[C@](C)(O)[C@H]1[C@H](O)C[C@@]2(C)[C@@H]3CC=C4[C@H](C[C@H](O)C(=O)C4(C)C)[C@]3(C)C(=O)C[C@]12C,-14,-3%,18µM*,-3
COc1ccccc1-c1nnc(SCC(=O)Nc2nc(-c3ccccc3)cs2)n1C,28,1%,32µM*,12
Oc1ccccc1/C=N/c1c(-c2ccco2)nc2ccccn12,-10,50µM*,1%,6
O=C(CN1C(=O)COc2ccc(S(=O)(=O)N3CCOCC3)cc21)N1CCN(c2ccc(F)cc2)CC1,nt,-5%,-7%,nt
CC12CCC=CC1C(c1ccc(/C=C/c3ccccc3)cc1F)N(Cc1ccccc1)C2=O (stereo not given),19,nt,nt,18
CC(=O)Nc1cccc(Oc2ccc(-c3noc(C)n3)cc2)c1,79*,-2%,9%,44*
CCOc1cc(/C=C2\NC(=S)N(c3c(C)n(C)n(-c4ccccc4)c3=O)C2=O)ccc1O,-8,-10%,0%,-1
COc1ccccc1Nc1ncnc2c1cnn2-c1cccc(C)c1,83*,15%,41%,51*
O=C(NC1CCS(=O)(=O)C1)/C(=C\c1ccco1)NC(=O)c1ccccc1 (stereo not given),-9,35µM*,-13%,1
COc1ccc(NC2CCCN(C(=O)CN3CCOC3=O)C2)cc1OC (stereo not given),-5,-19%,-4%,-3
O=C(CN1C(=O)/C(=C/c2ccco2)SC1=S)Nc1ccc(C(=O)O)c(O)c1,-4,14µM*,-18%,-13
O=C(/C=C/c1ccco1)Nc1ccc(F)cc1,nt,7.1µM*,26%,nt
O=C(Nc1ccc(O)cc1)c1ccc(NC(=O)C2CCCO2)cc1 (stereo not given),7,-6%,19%,8
CCCCC/C(=N\NC(=O)Nc1ccccc1)c1ccccc1,23,0%,-16%,-6
CCSC1(SCC)N=C(N)C2(C#N)C(c3ccccc3)NC3=C(CCC3)C12C#N (stereo not given),-7,?,-5%,-3
Cc1cc(/C=C(\C#N)C(=O)Nc2ccccc2)c(C)n1-c1ccc2c(c1)OCO2,44*,5%,-7%,41*
CCNC(=O)COC(=O)c1cc(C)nc2ccccc12,-2,-14%,-8%,-1
Cc1cccc(NC(=O)CSCC(=O)Nc2cccc3ncccc23)c1,nt,-4%,-23%,nt
COC(=O)c1cc(C(=O)c2ccc(C(C)(C)C)cc2)c[nH]1,97*,nt,9%,32*
O=C(CCl)Nc1ccc2c(c1)OCO2,26,16µM*,?,34*
C=CCn1c(CCNC(=O)c2cccs2)nnc1SCC(=O)c1ccc(Br)cc1,-14,-17%,-13%,-2
SMILES,Shiga inhibitor,Sm TGR block,FMDV antiviral,Cycloheximide cs
O=C(NC(=S)Nc1ccc(CN2CCOCC2)cc1)c1cccc([N+](=O)[O-])c1,7,89µM*,9%,5
COc1cccc(-c2nc3ccccc3c(=O)o2)c1,25,-25%,44%,19*
CCCOc1ccc(C(=O)c2ccccc2C(=O)OC2CCOC2=O)cc1OCCC (stereo not given),nt,0%,13%,nt
CCCOC(=O)c1cccc(NC(=O)COc2ccc([N+](=O)[O-])cc2)c1,-11,-10%,25µM*,-2
CCOC(=O)c1ccc(Nc2cc(C)nc(-c3ccccc3)n2)cc1,27,-11%,-22%,0
Nc1nnc(SCC(=O)Nc2cccc(F)c2)s1,nt,2%,11%,nt
COc1cccc(-c2cccc(NC(=O)C3CCN(Cc4ccc(C)o4)CC3)c2)c1,-1,50µM*,-16%,12
COc1cccc(-c2ccc(NC(=O)C3CCCN(CCCn4cccn4)C3)cc2)c1 (stereo not given),-3,-21%,35µM*,-2
CCc1ccc(CN(Cc2ccco2)c2cnc(S(C)(=O)=O)nc2C(=O)Nc2cccc(C)c2)cc1,nt,-2%,-20%,nt
Cn1ccnc1SCC(=O)c1c[nH]c2ccccc12,78*,7%,8%,44*
Cc1ccc(NC(=O)CSc2ncc3ccccn23)cc1,70*,-2%,21%,28*
Cc1ccc(CNC(=O)Cn2ccn(-c3cc(C)cc(C)c3)c(=O)c2=O)cc1,nt,1%,23%,nt
O=C(Nc1ccc2c(c1)OCCO2)c1cccnc1,59*,-3%,70%,25*
CCCCn1cnc2c(oc3ccccc32)c1=O,72*,24%,45%,51*
COc1cccc(NC(=S)NCc2ccncc2)c1,-12,?,-1%,-2
COc1ccc(-n2nc3cc(C)c(NC(C)=O)cc3n2)cc1,140*,nt,-54%,32*
CCn1c(NCc2cc(OC)ccc2OC)nc2ccccc21,69*,-1%,40%,30*
Fc1ccc(NC(=S)Nc2ccc(Br)cc2)cc1,5,?,-6%,33*
COc1ccc(C(=O)Nc2cc(C)on2)c(OC)c1,41*,-7%,52%,38*
COc1ccc(CNc2ncnc3ccc(-c4cccc(NS(C)(=O)=O)c4)cc23)c(OC)c1,nt,nt,0%,nt
NC(=S)N=Nc1ccc(NN=C(N)N)cc1,2,50µM*,-8%,-2
COc1ccc(CNc2ncnc3ccc(-c4ccccc4CN(C)C)cc23)c(OC)c1,nt,nt,3%,nt
CN1/C(=C/c2cc[n+](C)c3ccccc23)C=Cc2ccccc21,-11,-31%,14µM*,2
CCOC(=O)c1cccc(NC(=O)C2CCN(S(=O)(=O)c3cn(C)cn3)CC2)c1,nt,3%,4%,nt
O=C(c1ccco1)N1CCN(S(=O)(=O)Cc2ccccc2Cl)CC1,16,32µM*,-4%,6
SMILES,Shiga inhibitor,Sm TGR block,FMDV antiviral,Cycloheximide cs
O=[N+]([O-])c1cc(C(F)(F)F)cc([N+](=O)[O-])c1Sc1n[nH]c(C(F)(F)F)n1,18,0%,6.3µM*,5
CC1=C([N+](=O)[O-])C(c2ccccc2)C2=C(N1)c1ccccc1C2=O (stereo not given),-13,14µM*,?,-1
Cn1c(-c2ccccc2)nc2cnccc21,11,-14%,-2%,11
COc1ccc(-c2cc3ccc(OCC(C)=O)cc3oc2=O)cc1OC,27*,3%,5%,25*
O=C(O)c1ccc2c(c1)C(=O)N([C@H](Cc1ccc(Cl)cc1)C(=O)O)C2=O,5,1%,nt,-4
CN(C)c1ccc(CN(C(=O)c2cc3ccccc3oc2=O)C2CCS(=O)(=O)C2)cc1 (stereo not given),63*,-5%,41%,47*
COc1ccc(-c2nnc(SCCC(=O)O)n2-c2ccccc2)cc1,-4,7%,-2%,6
Clc1ccc(/C=N/Nc2nnc(-c3ncc[nH]3)c3ccccc23)cc1,112*,-15%,-9%,34*
CC1CC(c2ccccc2)=Nc2ccccc2N1 (stereo not given),54*,?,50%,46*
C1CNC(C23CC4CC(CC(C4)C2)C3)=N1,56*,26%,5%,25
